Results taken from PubChem BioAssay.
Activity calls are given as the source filed them. Unless noted, no rule for the calls is given here.

Key:
[1] = HepG2 liver cancer cell viability effects, profiling panel, resazurin fluorescence, 24 h, PK04 Diversity Set (AID 1172); conditions: higher = more signal
[2] = basal S. cerevisiae growth modulation, no modifier, primary screen, OD600, strain BY4716, 24 h, basal condition (AID 1173); conditions: OD600, 24 h, higher = more signal, called active from +8 up or from −8 down
[3] = MM1S myeloma cell viability, profiling panel, resazurin fluorescence, basal, 24 h, PK04 Diversity Set (AID 1174); conditions: higher = more signal, called active from +8 up or from −8 down;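 also: MM1S multiple myeloma cell line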
[4] = target: Dihydroorotate dehydrogenase (quinone), mitochondrial (Plasmodium falciparum (isolate 3D7)) (UniProt Q08210); experiment: PfDHODH enzyme inhibitors, primary screen, biochemical, C-terminal His tag, absorbance 600 nm (AID 1175); conditions: DCIP absorbance 600 nm, higher = more signal, called active from +8 up or from −8 down;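 also: recombinant parasite enzyme with a five histidine tag at its C terminus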
Chain of Dihydroorotate dehydrogenase (quinone), mitochondrial (Plasmodium falciparum (isolate 3D7)) (Q08210 whole entry, looked up): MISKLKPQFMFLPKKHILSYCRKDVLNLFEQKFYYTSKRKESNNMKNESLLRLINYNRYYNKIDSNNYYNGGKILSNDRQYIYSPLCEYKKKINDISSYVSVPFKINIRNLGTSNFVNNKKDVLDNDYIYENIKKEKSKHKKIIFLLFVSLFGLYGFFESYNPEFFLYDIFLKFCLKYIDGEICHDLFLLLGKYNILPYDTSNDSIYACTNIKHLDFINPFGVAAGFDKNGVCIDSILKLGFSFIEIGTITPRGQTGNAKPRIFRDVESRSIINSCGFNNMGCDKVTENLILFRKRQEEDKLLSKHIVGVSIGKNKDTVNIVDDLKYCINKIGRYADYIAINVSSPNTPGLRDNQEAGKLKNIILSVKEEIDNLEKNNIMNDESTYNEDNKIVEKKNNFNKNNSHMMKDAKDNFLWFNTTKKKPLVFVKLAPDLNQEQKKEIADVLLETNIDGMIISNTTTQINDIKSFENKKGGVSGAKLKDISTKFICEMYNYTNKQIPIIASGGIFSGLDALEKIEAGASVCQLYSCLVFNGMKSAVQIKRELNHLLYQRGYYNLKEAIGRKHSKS

[5] = P. aeruginosa biofilm formation inhibitors, primary screen, strain PAO1, LB-PBS medium, absorbance 600 nm (AID 1176); conditions: P. aeruginosa PAO1 growth/biofilm, A600, 12 h; higher = more signal
[6] = S. cerevisiae RM11-1a growth modifiers, primary screen, strain RM11-1a, OD600, basal, 24 h (AID 1177); conditions: OD600, 24 h, higher = more signal, called active from +8 up or from −8 down;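 also: cultures grown under basal conditions with no added stressor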
[7] = E. coli acrAB mutant growth effects, primary screen, E. coli filamentation inducers, strain DRC39, OD650, 24 h (AID 1178); conditions: higher = more signal, called active from +8 up or from −8 down;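 also: growth measured as culture turbidity by optical density at 650 nm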
[8] = E. coli acrAB mutant growth effects, primary screen, E. coli filamentation inducers, strain DRC39, OD650, 48 h (AID 1179);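 also: screen aims at cell division blockers that make cells filament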; conditions: E. coli DRC39 delta-acrAB growth, higher = more signal, called active from +8 up or from −8 down
[9] = RPMI8226 myeloma cell viability, profiling panel, resazurin fluorescence, basal, 24 h, PK04 Diversity Set (AID 1180); conditions: higher = more signal;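 also: RPMI8826 multiple myeloma cell line at 5000 cells per well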
[10] = target: E3 ubiquitin-protein ligase XIAP (Homo sapiens) (UniProt P98170); experiment: XIAP binders, primary screen, biophysical, small-molecule microarray, fluorescence 635 nm (AID 1181); conditions: small-molecule microarray binding, higher = more signal;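 also: score merges 667 nm emission and signal to noise over triplicate slides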
Chain of E3 ubiquitin-protein ligase XIAP (Homo sapiens) (P98170 whole entry, looked up): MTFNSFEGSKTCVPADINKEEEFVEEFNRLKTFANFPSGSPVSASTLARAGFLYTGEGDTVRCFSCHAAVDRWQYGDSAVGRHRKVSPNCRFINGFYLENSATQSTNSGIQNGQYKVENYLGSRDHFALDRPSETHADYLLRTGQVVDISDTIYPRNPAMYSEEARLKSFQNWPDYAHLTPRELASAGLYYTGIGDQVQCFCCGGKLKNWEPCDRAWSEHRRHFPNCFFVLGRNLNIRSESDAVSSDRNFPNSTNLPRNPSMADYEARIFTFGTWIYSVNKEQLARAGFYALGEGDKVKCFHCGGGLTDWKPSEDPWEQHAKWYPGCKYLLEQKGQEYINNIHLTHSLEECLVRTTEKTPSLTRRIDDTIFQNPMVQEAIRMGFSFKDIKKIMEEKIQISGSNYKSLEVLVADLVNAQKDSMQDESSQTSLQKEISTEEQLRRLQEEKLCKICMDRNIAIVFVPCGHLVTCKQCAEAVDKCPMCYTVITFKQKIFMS

[11] = system: XIP peptide (Xip251-270) binding; experiment: small-molecule binders of XIP peptide, primary screen, biochemical, small-molecule microarray, fluorescence 635/667 nm, 0.1 µg/mL protein (AID 1182); conditions: fluorescent protein binding, 635 nm, higher = more signal, called active from +8 up or from −8 down
[12] = system: XIP peptide (Xip251-270); experiment: small-molecule binders of XIP peptide, primary screen, biochemical, small-molecule microarray, fluorescence 635/667 nm, 0.5 µg/mL protein (AID 1183); conditions: small-molecule microarray binding, fluorescence 635 nm; higher = more signal
[13] = Plasmodium falciparum growth inhibition, primary screen, strain 3D7, DAPI fluorescence, 100 nL (AID 1184);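 also: parasites grown inside human red blood cells in medium with human serum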; conditions: P. falciparum 3D7 growth, 3 d, higher = more signal
[14] = target: Homeobox protein Hox-A13 (Mus musculus) (UniProt Q62424); experiment: inhibitors of HoxA13-DNA binding, primary screen, biochemical, fluorescence polarization, labeled oligonucleotide (AID 1185); conditions: 15 min, higher = more signal, called active from +8 up or from −8 down
Chain of Homeobox protein Hox-A13 (Mus musculus) (Q62424 whole entry, looked up): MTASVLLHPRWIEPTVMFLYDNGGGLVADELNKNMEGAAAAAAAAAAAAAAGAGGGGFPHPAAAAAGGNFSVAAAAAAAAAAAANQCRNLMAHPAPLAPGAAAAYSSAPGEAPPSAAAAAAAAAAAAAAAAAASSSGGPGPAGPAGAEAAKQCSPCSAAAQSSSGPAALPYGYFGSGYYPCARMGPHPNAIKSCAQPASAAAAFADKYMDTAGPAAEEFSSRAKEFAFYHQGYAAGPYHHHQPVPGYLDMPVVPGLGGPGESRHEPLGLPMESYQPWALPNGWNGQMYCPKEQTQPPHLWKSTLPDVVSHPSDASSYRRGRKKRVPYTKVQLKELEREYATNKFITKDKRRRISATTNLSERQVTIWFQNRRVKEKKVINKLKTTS

[15] = inhibitors of hydroxyurea-induced Chk1 phosphorylation, primary screen, imaging, HeLa, phospho-Chk1 antibody, percent positive cells (AID 1186); conditions: hydroxyurea-induced phospho-Chk1 immunofluorescence imaging, higher = more signal
[16] = inhibitors of hydroxyurea-induced Chk1 phosphorylation, primary screen, imaging, HeLa, phospho-Chk1 nuclear intensity (AID 1187); conditions: hydroxyurea-induced phospho-Chk1 immunofluorescence imaging, higher = more signal

Structure (SMILES)	z-score [1]	z-score [2]	z-score [3]	composite z-score [4]	z-score [5]	z-score [6]	z-score [7]	z-score [8]	z-score [9]	composite z-score [10]	composite z-score [11]	composite z-score [12]	z-score [13]	z-score [14]	z-score [15]	z-score [16]
COC(=O)[C@@]1(Cc2ccc(OC)cc2)[C@H]2c3cc(C(=O)N(C)C)n(Cc4ccc(C)o4)c3C[C@H]2CN1C(=O)c1ccccc1	-0.239	0.256 (inactive)	-3.45 (inactive)	0.376 (inactive)	-0.719 (inactive)	1.54 (inactive)	0.502 (inactive)	-0.0131 (inactive)	-4.83	0.072	0.223 (inactive)	0.0805	-0.952	-4.5 (inactive)	0.046 (inactive)	0.304 (inactive)
CCOC(=O)C[C@H]1[C@H](OC(=O)c2ccccc2-c2ccccc2)[C@@H](NC(=O)c2ccc3ccccc3c2)c2cc(OCCCO)ccc2N1C(=O)c1ccccc1	-0.655	0.264 (inactive)	0.0324 (inactive)	0.198 (inactive)	-0.341 (inactive)	0.874 (inactive)	0.547 (inactive)	0.203 (inactive)	0.225	-0.0988	-0.323 (inactive)	0.306	-1.72	-2.39 (inactive)	0.185 (inactive)	0.361 (inactive)
C=CC[C@]1(C(=O)N2CCCCC2)N=C(c2ccc(OCCCO)cc2)O[C@H]1c1ccccc1CN=[N+]=[N-]	0.948	-1.03 (inactive)	-0.398 (inactive)	-0.709 (inactive)	-0.124 (inactive)	0.0349 (inactive)	0.552 (inactive)	1.11 (inactive)	0.128	0.354	0.541 (inactive)	0.652	-2.57	-3.9 (inactive)	-0.707 (inactive)	-1.06 (inactive)
O=C1N(CCS(=O)(=O)c2ccccc2)c2ccccc2[C@H]2OC(c3ccc(OCCCO)cc3)=N[C@@]12Cc1ccccc1	0.676	-0.148 (inactive)	-2.38 (inactive)	-0.0331 (inactive)	0.755 (inactive)	2.01 (inactive)	2.46 (inactive)	1.13 (inactive)	-1.96	0.211	3.13 (inactive)	0.832	-1.92	-0.41 (inactive)	-0.37 (inactive)	0.158 (inactive)
NCCCCCCNC(=O)[C@@H]1C[C@@H]2C(=O)N[C@@H](CCCCN)C(=O)N2[C@@H]1c1ccc(O)cc1	0.0187	0.243 (inactive)	0.681 (inactive)	-29.1 (active)	2.5 (inactive)	-0.476 (inactive)	-0.273 (inactive)	-1.11 (inactive)	-0.354	-0.28	2.07 (inactive)	0.739	-0.978	-1.72 (inactive)	-0.546 (inactive)	-0.123 (inactive)
C=CCNC(=O)[C@@H]1[C@H]2C(=O)O[C@H](c3ccccc3)[C@H](c3ccccc3)N2[C@H](c2ccccc2OCCO)[C@@]12C(=O)Nc1ccc(C#CCCO)cc12	0.282	0.634 (inactive)	0.373 (inactive)	1.22 (inactive)	4.62 (inactive)	1.96 (inactive)	-1.09 (inactive)	-2.17 (inactive)	-0.315	0.0461	0.712 (inactive)	0.596	-2.22	-3.84 (inactive)	-0.38 (inactive)	-0.262 (inactive)
CCOC(=O)C[C@H]1[C@H](OC(=O)c2ccc(C(=O)c3ccccc3)cc2)[C@@H](NC(=O)c2ccc3ccccc3n2)c2cc(OCCCO)ccc2N1C(=O)Cc1ccc(OC)cc1	-0.0031	1.03 (inactive)	0.0487 (inactive)	-0.0608 (inactive)	-0.75 (inactive)	0.0192 (inactive)	-2.25 (inactive)	-2.31 (inactive)	0.131	-0.0961	-0.667 (inactive)	-0.219	-2.69	-0.833 (inactive)	-0.824 (inactive)	-0.835 (inactive)
Oc1ccc2cc[n+](Cc3cc4c(cc3Br)OCO4)cc2c1	-0.269	-0.72 (inactive)	-0.526 (inactive)	-0.625 (inactive)	-0.159 (inactive)	1.31 (inactive)	0.364 (inactive)	0.161 (inactive)	-0.135	-0.281	0.425 (inactive)	0.135	0.0298	-8.63 (active)	0.12 (inactive)	0.225 (inactive)
COC(=O)[C@@]1(Cc2ccc(F)cc2)[C@H]2c3cc(C(=O)N4CCCC4)n(Cc4ccc(C)c(F)c4F)c3C[C@H]2CN1C(=O)c1ccccc1	-1.15	0.289 (inactive)	-1.42 (inactive)	-1.23 (inactive)	1 (inactive)	0.22 (inactive)	-0.107 (inactive)	-0.11 (inactive)	-0.588	-0.0483	-0.0082 (inactive)	-0.953	-1.53	-6.02 (inactive)	0.533 (inactive)	0.459 (inactive)
COCCOC(=O)N1C(=O)[C@@]2(c3cc(C#CC4(O)CCCCCC4)ccc31)[C@H](c1ccc(O)cc1)N1[C@H](c3ccccc3)[C@H](c3ccccc3)OC(=O)[C@H]1[C@@H]2C(=O)N1CCN(c2ncccn2)CC1	0.0439	-0.31 (inactive)	-0.705 (inactive)	0.244 (inactive)	0.654 (inactive)	0.326 (inactive)	-0.462 (inactive)	0.0188 (inactive)	-0.528	0.0487	0.0849 (inactive)	0.699	-1.99	-1.62 (inactive)	0.13 (inactive)	0.232 (inactive)
NC(=O)NCC#Cc1ccc2c(c1)[C@]1(C(=O)N2)[C@H](C(=O)N2CCN(c3ncccn3)CC2)[C@H]2C(=O)O[C@H](c3ccccc3)[C@H](c3ccccc3)N2[C@@H]1c1ccc(O)cc1	-0.727	1.14 (inactive)	-0.234 (inactive)	-2.21 (inactive)	1.16 (inactive)	0.939 (inactive)	-0.192 (inactive)	-0.15 (inactive)	-1.36	-0.0577	-0.0728 (inactive)	0.58	1.79	-1.83 (inactive)	0.161 (inactive)	0.359 (inactive)
CN(C)C(=O)[C@@]1(Cc2ccccc2CN=[N+]=[N-])N=C(c2ccc(OCCCO)cc2)O[C@H]1c1ccccc1N=[N+]=[N-]	-0.699	0.37 (inactive)	-2.96 (inactive)	1.3 (inactive)	0.522 (inactive)	1.22 (inactive)	0.776 (inactive)	-0.893 (inactive)	-3.85	0.202	0.458 (inactive)	0.822	-2.02	-0.638 (inactive)	-0.0351 (inactive)	-0.336 (inactive)
CC(C)N1CC=CC23O[C@@H]4C=CCCOC(=O)C4[C@H]2C(=O)N(CCCO)[C@@H]3C1=O (some centres not stated)	1.12	-0.951 (inactive)	0.348 (inactive)	-0.926 (inactive)	-0.276 (inactive)	0.0977 (inactive)	-0.463 (inactive)	0.32 (inactive)	-0.114	0.152	0.431 (inactive)	0.598	-2.07	-4.97 (inactive)	-0.0561 (inactive)	-0.12 (inactive)
CCOC(=O)[C@@H]1CCCCN1C(=O)C(=O)OC	-0.165	0.016 (inactive)	-0.05 (inactive)	0.0044 (inactive)	-0.255 (inactive)	0.245 (inactive)	-0.26 (inactive)	-0.253 (inactive)	-0.64	0.269	0.636 (inactive)	0.271	1.99	0.731 (inactive)	0.284 (inactive)	-0.0933 (inactive)
COc1cc(C(O)C2C=CC3C(=O)N(C)C(=O)C3N2Nc2ccccc2)cc(OC)c1OC (configuration not stated)	-0.237	-2.86 (inactive)	0.162 (inactive)	0.377 (inactive)	0.586 (inactive)	0.155 (inactive)	-0.654 (inactive)	-0.852 (inactive)	-0.0998	0.14	1.13 (inactive)	-0.0114	-0.164	-3.7 (inactive)	-0.129 (inactive)	-0.0016 (inactive)
O=C1OCCC=C[C@H]2OC34C=CCN(Cn5nnc6ccccc65)C(=O)[C@H]3N(CCCO)C(=O)[C@@H]4C12 (some centres not stated)	-0.614	-0.63 (inactive)	0.157 (inactive)	-0.535 (inactive)	-0.441 (inactive)	0.227 (inactive)	-1.13 (inactive)	-0.951 (inactive)	-0.997	-0.0351	2.05 (inactive)	-0.308	-1.82	-3.33 (inactive)	-0.628 (inactive)	-0.609 (inactive)
C=CCN1C(=O)[C@]2(CCS(=O)(=O)c3ccccc3)N=C(c3ccc(OCCCO)cc3)O[C@@H]2c2ccccc21	-0.735	0.383 (inactive)	-1.36 (inactive)	-0.756 (inactive)	0.218 (inactive)	0.742 (inactive)	0.7 (inactive)	0.916 (inactive)	-1.96	0.0738	0.0088 (inactive)	0.804	-2.33	-2.55 (inactive)	-0.419 (inactive)	-0.216 (inactive)
